Data as given in the supplement of paper PMC6555819.

Test system: VDR:RXRa (NR concentration 270 nM, RXRa partner concentration 90 nM)
Test: PBM binding z-score (relative to random genomic background probes); higher = stronger binding; sequences stand for … in GC…GCGATTGACAGCGTAGAATGAAGG
Experimental: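 Protein-binding microarray (Agilent 4x180K custom design, double-stranded 60-nt probes: 5' GC cap, 34-nt variable region, 24-nt constant primer region; full probe sequence given). Purified or IVT nuclear receptor:RXRα heterodimers (3:1 NR:RXRα, mostly 270:90 nM) or homodimers were incubated for 1 h in PBS with 2% milk and no ligand, then detected with Alexa488 antibodies. Fluorescence from o1-orientation probes (~5 replicates averaged) was converted to z-scores against 500 random hg19 background probes. Variable regions are seed direct-repeat (DR0–DR5) sites, all their single-nucleotide variants and half-site ablations.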

Sequence | PBM binding z-score
GCAGACAGGTGAAACGCAGTTAACTCAGGGTGGC | -0.561
GGAATGAGGGCAAAGTTGATAGCATCTGTCGACG | 1.82
CGTCCAAGGTCAAATGTCAGTGAAGAGATGACGG | 4.67
TCTGCGAGGTCAGTTGGTCAGCTAACGAGCTGCC | 3.43
CCTAGCAGGCCAATCTTGGTCACTCAAGGCTTGA | -0.601
GCTTGTAGATCTAGGTTAAGAAAGACTAAGCTAA | -0.392
CCTCGGAGGACAACAGGAGTTCAGAGCTGCCAGA | 1.14
TAGCCTAGGTCAATCAGGGGCCAGTATAGAAAGC | 2.32
CGTACAAGGTCAAGGTCAGTGAAAGAGACTCGAA | 4.98
TGAATGAGGTTAAAGATCAGGCAACGTGGCGTCG | 1.88
CGTCCAAGGGCAAGGTCAGTGAAAGAGACTCGAA | 1.59
TTTATTAGTTGATTAGGGCAACCGAAACAGCGGA | 0.643
TCGAGTAGGTTAGGGCCATTCAGAATGGCGTCGA | -0.353
AGAACGAGGGCAATGAGATGATAGCACGGGTGGC | 0.474
CCAGACAGGTGAGAAGGCAACTCAGCCTCGATTA | -0.345
ACAGACAGGTGAGTGAAGGTTACTCAGCTGGACG | 0.088
TAATATAGGTAAATGCTAGGTGAAAGTCCGATCT | 0.36
ATCTCTAGGTAAGACGCAGTTCAGTGAAGAACGC | 0.101
CCAGTCAGGTGAGAAGGTAACTCAGCCTCGATTA | -0.296
ATATGTAGGTTAGCTGGGGACATTCAGACTAGGC | 2.39

Sequence | PBM binding z-score
CCTAGTTGGTCAAGGTCAAACACGCTATAGGTAC | 4.47
CCTAGTTGGTCAGGAGGTAACACACCGGATATGA | 0.461
CCTATTAGTTGACCATAAGTGCAACCGAAGCTCG | 1.31
CCGATTAGGTTATGGGGCATTCAGGCAACGGTGA | 0.0574
TCTATTGGTTGATTAGGGCAACCGAAACAGCGGA | 0.547
CTCGGAAGGTCGTGCTCAGGTGAGTATACCAAAC | 1.58
GTTAGTTGGTCAGTAAAAGGTCACACACCGGTCG | 4.28
TAGCCTAGGTCTGATCGGGCCAGTATACGCTATA | -0.771
ATATGTAGGTTATCGGGTCATTCAGTTTGCGCAT | 5
AGAATGAGGTTATTGAGATCAGGGAATTGCGGTC | 3.35
AATACAGGGTCATCGTGGGCCAGAGTACGCACAG | 5.18
CGTCCAAGTTCAAAGGTCAGTGAAGAGATGACGG | 6.37
CATACAGGGTCAGCTAGGCAAGAGTAGGGACGGC | 2.53
TAGCCCAGGTCATGGGCCAGTATACCACGCGAAC | 2.64
CGTCCAAGGTCAATGCTAGGTCAGCGAAAGCATT | 4.93
CCCACTGGGCCATCAGGTCATTGATATCAACGTT | 1.89
ATCTCTAGGAAAGACTCAGTTCAGTGAAGAACGC | 0.436
CGTCCAAAGTCAGAGAGGTCAGTGAATGCCGAGT | 4.38
CAAACTAGGTCACAGAGGTCAAAGTGCGTGCGTA | 8.02
TCTTGTAGATCAAAGGTTAAGAAAGCCGAAGCCT | 1.37
